Source: PubChem BioAssay (National Center for Advancing Translational Sciences (NCATS))
RORg inh = inhibitors of mouse ROR gamma transcriptional activity. Potency, µM (doses to about 53.6 µM), without a hit: at the highest dose activity change, negative = inhibition, actives largely listed as inhibitors. 310,000 compounds, 5.4% hits. Drosophila S2 Gal4-RORgamma UAS-luciferase reporter, 20 h; further: on the % scale 0 is the no-effect control and ±100 the full control effect; nearly all actives have a fitted effect of over 60% in size
Target sequence (P51450 whole entry, looked up, the tested form may be a part): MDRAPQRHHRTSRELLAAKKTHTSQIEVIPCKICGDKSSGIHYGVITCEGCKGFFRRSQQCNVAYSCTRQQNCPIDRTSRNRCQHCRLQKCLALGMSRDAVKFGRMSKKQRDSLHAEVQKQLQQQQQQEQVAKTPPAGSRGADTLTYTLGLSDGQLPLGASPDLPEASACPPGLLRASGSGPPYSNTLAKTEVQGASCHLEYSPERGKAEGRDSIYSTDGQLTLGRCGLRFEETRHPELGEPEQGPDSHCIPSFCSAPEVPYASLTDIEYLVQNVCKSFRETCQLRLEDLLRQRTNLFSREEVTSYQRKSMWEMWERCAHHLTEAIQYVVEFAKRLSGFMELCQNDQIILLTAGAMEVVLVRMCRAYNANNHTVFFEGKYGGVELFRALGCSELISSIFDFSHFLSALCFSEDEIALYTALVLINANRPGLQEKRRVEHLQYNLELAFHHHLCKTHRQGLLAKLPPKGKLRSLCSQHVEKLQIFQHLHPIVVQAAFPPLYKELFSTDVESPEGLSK
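Drosophila S2 cells stably expressing Gal4-DBD/mouse RORγ fusion under metallothionein promoter plus UAS-luciferase; compound 1 h, then 700 uM CuSO4 induction for 20 h at ambient temperature; inhibition read as reduced luminescence.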
ATXN2 expr inh = reduces ATXN2 reporter expression in HEK-293 cells. 360,000 compounds, 0.72% hits. AID 1745845. HEK-293 ATXN2-luciferase reporter, luminescence, 24 h. Potency, µM (series often up to 57 µM), for inactives: top-dose activity change, negative = inhibition, hits mostly inhibitors; further: on the % scale 0 is the no-effect control and ±100 the full control effect; nearly all actives have a fitted effect of over 55% in size
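ATXN2-luciferase reporter cells (luciferase flanked by upstream and downstream ATXN2 gene portions) were treated 24 h at 37 °C with compounds at up to 57 uM. SteadyGlo luminescence gave expression; GF-AFC fluorescence gave viability.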
HepG2 tox = counter-screen for TGF-b inhibitors: cytotoxicity in HepG2 cells; HepG2 CAGA-GFP viability, ATP luminescence, 18 h; Potency, µM (series often up to 46.1 µM), inactives show at the top dose activity change, negative = cytotoxicity, most hits filed as cytotoxic; 410,000 compounds, 0.76% hits; AID 588856
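CellTiter-Glo luminescence gave cytotoxicity after 18 hours at 37 degrees C. The cells were HepG2 CAGA-GFP in 1% FBS DMEM, stimulated with 500 pg/mL TGF-beta after compound addition. %Activity was normalised to no-cell wells (complete cell-killing) and DMSO (no toxicity), and curves were fitted and classified.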
S2 tox = reduces viability in counter-screen for ATXN expression inhibitors | S2 cells (HEK-293 line with an ATXN2-luciferase reporter) viability, CellTiter-Fluor protease fluorescence, 24 h | Potency, µM (series often up to 56.7 µM), hits mostly cytotoxic | 400,000 compounds, 0.49% hits; further: nearly all actives have a fitted effect of over 40% in size
Gal4-VP16 FLuc = counter-screen for ROR gamma inhibitors: Gal4-VP16 reporter; Drosophila S2 Gal4-VP16 UAS-luciferase, luminescence, 20 h; AID 2546; Potency, µM (series often up to 53.6 µM), without a hit: top-dose activity, negative = inhibition, most hits filed as inhibitors; 310,000 compounds, 3.5% hits;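 further: Gal4-VP16 expression switched on by copper sulfate through the metallothionein promoter; on the % scale 0 is the no-effect control and ±100 the full control effect; nearly all actives have a fitted effect of over 50% in size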
TGFb SMAD3 inh = inhibitors of TGF-b signaling | HepG2 CAGA-GFP TGF-b/SMAD3 reporter, GFP fluorescence, 18 h; TGF-beta stimulated, 500 pg/mL final | Potency, µM (titrated, usually from 46.1 µM), inactives show at the highest dose activity, negative = inhibition, actives largely listed as inhibitors | 410,000 compounds, 1.2% hits | AID 588855; further: on the % scale 0 is the no-effect control and ±100 the full control effect; nearly all actives have a fitted effect of over 65% in size
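GFP signal (ex488/em500-530) from TGF-beta-stimulated HEPG2 CAGA-GFP cells, 500 pg/mL final, 18 h at 37 degrees C in DMEM plus 1% FBS, normalized to unstimulated and DMSO-stimulated controls.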
Starred values were filed as active, the others as inactive; i = inactive; ? = inconclusive; · = not tested or not shown; [ ] = another dose, or the depositor's remark. Hits are enriched below; roughly 6.3% of the tested compounds scored in any of these assays. The call rests on the fitted dose curve; in most records, active means well fitted curve in the direction sought with a large enough effect; inconclusive means small, poorly fitted or top-dose-only effect, or another doubt; inactive means no such curve, though single readings can be large; an effect the other way counts as inactive or inconclusive. Potency means the concentration at half of the fitted maximal effect.

SMILES | RORg inh | ATXN2 expr inh | HepG2 tox | S2 tox | Gal4-VP16 FLuc | TGFb SMAD3 inh
CC(=O)c1ccc(C(=O)NCc2nc(-c3ccccc3NC(=O)c3cc(C)oc3C)oc2C)cc1 | · | · | · | i | · | ·
Cn1c(NC(=O)c2cccs2)cc(=O)n(C)c1=O | 8% | 3% | -4% | i | 0% | ?
Cc1cc(=O)n2[nH]c(SCc3ccccc3Cl)nc2n1 | 10% | -6% | -24% | i | -9% | 1%
CCOc1ccccc1NC(=S)NC1CC2CCC1C2 (configuration not stated) | 2.8µM* | · | -1% | ? | 7.1µM* | -19%
NC(=S)N/N=C/c1ccc(Br)o1 | 3.5µM* | · | -3% | ? | ? | ?
CC(C)NC(=O)Nc1ccc2c(c1)C(=O)N([C@H](C)CO)C[C@H](C)[C@@H](CN(C)Cc1ccc(C(F)(F)F)cc1)OCCCC[C@H](C)O2 | · | ? | -36% | · | · | 16µM*
CCCCNC(=O)CCCCCn1c(=O)[nH]c2cc(C(=O)OC)ccc2c1=O | -24% | -19% | -22% | i | -2% | -6%
CCOc1ccc(-c2ccc(/C=C3/C(=N)N4C(C)=CSC4=NC3=O)o2)c([N+](=O)[O-])c1 | -24% | -10% | -6% | ? | ? | -29%
CCOc1ccc(-c2[nH]ncc2Oc2cccc(OC)c2)c(O)c1 | 11µM* | -33% | -47% | i | ? | ?
Cc1n[nH]c(=S)n(/N=C/c2cccs2)c1=O | -42% | 0% | 11% | i | 11% | 31%
CCN(CC)S(=O)(=O)c1cccc(NC(=O)C(=O)c2c(-c3ccccc3)cc3ccccn23)c1 | 7.9µM* | -17% | -10% | i | -1% | -12%
COc1ccccc1CNS(=O)(=O)c1cc(C(=O)Nc2cccc(C(F)(F)F)c2)ccc1F | · | · | -18% | · | · | 11µM*
Cc1ccc(C(C)(C)C)cc1S(=O)(=O)N1CC(=O)Nc2ccccc21 | 12% | -32% | 3% | · | -6% | -8%
CCCn1c(=N)n(CC(=O)c2ccc([N+](=O)[O-])cc2)c2ccccc21 | 1.6µM* | ? | 4% | · | -8% | 3%
CC12CCC(O)CC1=CCC1C2CCC2(C)C(c3ccn[nH]3)CCC12 (configuration not stated) | · | -37% | -11% | i | · | -15%
C/C(=N\NC(=O)c1ccc(CN(C)S(=O)(=O)c2ccc(C)cc2)cc1)c1ccc(OC(F)F)cc1 | ? | ? | 1% | ? | ? | ?
COc1ccc2cc(C(=O)C3CCCN(Cc4cnc(N5CCOCC5)s4)C3)ccc2c1 (configuration not stated) | 7% | ? | -28% | i | -3% | ?
Cc1n[nH]c(=S)n1Cc1ccccc1 | -40% | -2% | 3% | i | 9% | 8%
CCc1ccc(/C=N/NC(=O)c2cc(-c3ccccc3OC)nc3ccccc23)s1 | 4µM* | -6% | -2% | i | 4.5µM* | ?
Cc1ccc(S(=O)(=O)N(CC(=O)c2ccc(Cl)cc2)C(=O)N2CCN(C)CC2)cc1 | · | -2% | 3% | i | · | 2%
O=[N+]([O-])c1ccc(/C=C2\CCC(C3=CCCC3)=C2N2CCOCC2)cc1 | ? | 23% | -39% | i | 4µM* | ?
CC(C)(C)c1ccc(C2NC(=O)c3n[nH]c(-c4cccs4)c32)cc1 (configuration not stated) | · | · | 11µM* | · | · | ?
CSc1nc(O)c(N=Nc2ccc(F)cc2F)c(=O)[nH]1 | ? | · | -90% | i | 10µM* | 3%
Cc1cccc(-c2nnc(NC(=O)c3ccc(Cl)cc3)o2)c1 | 1.4µM* | ? | 0% | i | 1.4µM* | ?
OCC1(Cc2ccccc2)CCN(Cc2cnc(-c3cccc4ccccc34)nc2)CC1 | 2% | -2% | -18% | i | -14% | -9%
SMILES | RORg inh | ATXN2 expr inh | HepG2 tox | S2 tox | Gal4-VP16 FLuc | TGFb SMAD3 inh
CC(CC(=O)Nc1nccs1)c1ccccc1 (configuration not stated) | -41% | -2% | -17% | i | -11% | 2%
Cc1ccccc1-n1c(-c2csc(C)c2C)n[nH]c1=S | 2.8µM* | 51% | -2% | i | 6.3µM* | -9%
Cc1ccccc1NC(=O)CCC(=O)OCC(=O)c1ccc(-c2ccccc2)cc1 | 7.9µM* | 0% | -7% | i | 10µM* | -13%
Cc1cccc(NC(=S)N(CCN(C)C)Cc2cccs2)c1 | 11µM* | -27% | 6% | i | -1%[10 µM] | -4%
CC(C)(C)C(=O)NC(=S)N1CCOCC1 | -24% | 8% | 1% | i | -11% | 14%
O=C(Nc1ccc(Cl)c(Cl)c1)Nc1nnc(CC2=CCCCC2)s1 | ? | ? | 3% | i | 13µM* | ?
S=c1[nH]nc(-c2ccccn2)n1/N=C/c1c(Cl)cccc1Cl | ? | -9% | 7% | i | 1% | 5%
Cc1nn(-c2ccc(C(=O)O)cc2)c(N)c1-c1ccccc1 | 10µM* | 1% | -6% | i | ? | 4%
Cc1cccc(NC(=S)N2CCCCC2)c1 | ? | -7% | 13% | i | 18µM* | 3%
Cc1ccc(C(c2ccccc2)c2c(C)[nH]c3ccccc23)s1 (configuration not stated) | · | ? | -99% | ? | · | 14µM*
NC(=O)c1ccc(N(C(N)=O)c2c(F)cccc2F)nc1-c1ccc(F)cc1F | · | -17% | · | · | · | ·
C=C1C(=O)[C@]23C[C@H]1CCC2[C@]1(C)CCC[C@@](C)(C(=O)O)C1C[C@@H]3O (some centres not stated) | · | 3.5µM* | -87% | 7.1µM* | · | 2.5µM*
C/C(=N\NC(=O)c1ccccc1)c1cccc(Br)c1 | -121% | 35% | -2% | i | ? | 2%
CCOC(=O)N1CCN(S(=O)(=O)c2ccc(C(=O)Nc3nnc(CC)o3)cc2)CC1 | ? | -3% | 14% | i | ? | 14%
S=C(NCCc1ccccn1)NC1CC2CCC1C2 (configuration not stated) | 6.3µM* | -15% | 8% | i | ? | -6%
COc1ccc2cc(-c3nc(-c4ccc(S(C)=O)cc4)[nH]c3-c3ccncc3)ccc2c1 (configuration not stated) | · | -17% | · | · | · | ·
CCOC(=O)c1ccc(Nc2ncnc3ccccc23)cc1 | ? | 20%[11.3 µM] | -9% | i | 3% | 3%
S=c1[nH]c(-c2ccccc2)cn1-c1ccccc1 | 10µM* | 36% | 1% | i | 10µM* | 2%
CCOc1ccc(C2=C(C(C)=O)Sc3nnc(C)n3N2C(C)=O)cc1 | · | · | -58% | · | · | 7.9µM*
Cc1ccc(-c2nc3ccccc3o2)cc1NC(=S)NC(=O)c1cccs1 | 4µM* | 15% | -2% | i | ? | ?
